Measurements taken from PubChem BioAssay AID1159580 (chemical genetic matrix, 2015).
Among all 5,500 compounds or so, about 2,000 (36%) were called active. Not shown: some 18% with an inconclusive outcome. Some of the results follow. Values without a mark were called inactive. No stated cut-off is given here; in the data, active means normalized growth mostly below about 0.91 (no sharp cut-off); inconclusive means no clear call, values can overlap the other calls; inactive means mostly above about 0.92.

Assay: chemical genetic growth profiling, strain panel (AID 1159580);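 further: tested at 20 µM; growth read once vehicle control cultures reached saturation at 30 °C; 1 = growth at the plate median or of vehicle wells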
Conditions: growth OD

CC(C)=CCc1c(O)cc2occ(-c3ccc4c(c3)OCO4)c(=O)c2c1O
normalized growth (S. cerevisiae deletion strains, locus YJR066W, strain TOR1, stronger effect = lower value): 0.832
normalized growth (S. cerevisiae deletion strains, locus YJR075W, strain HOC1, stronger effect = lower value): 0.994
normalized growth (S. cerevisiae deletion strains, locus YKL068W, stronger effect = lower value): 1.01
normalized growth (S. cerevisiae deletion strains, locus YKL085W, strain MDH1 (second series), stronger effect = lower value): 1
normalized growth (S. cerevisiae deletion strains, locus YKL085W, strain MDH1, stronger effect = lower value): 1
normalized growth (S. cerevisiae deletion strains, locus YKL160W, strain elf1, stronger effect = lower value): 0.934
normalized growth (S. cerevisiae deletion strains, locus YKL190W, strain CNB1, stronger effect = lower value): 1.01
normalized growth (S. cerevisiae deletion strains, locus YKR001C, strain vps1, stronger effect = lower value): 1.03
normalized growth (S. cerevisiae deletion strains, locus YKR026C, strain gcn3, stronger effect = lower value): 0.992
normalized growth (S. cerevisiae deletion strains, locus YKR091W, strain srl3, stronger effect = lower value): 1
normalized growth (S. cerevisiae deletion strains, locus YLL001W, strain dnm1, stronger effect = lower value): 0.81 (active)
normalized growth (S. cerevisiae deletion strains, locus YLL026W, stronger effect = lower value): 0.984
normalized growth (S. cerevisiae deletion strains, locus YLL041C, strain sdh2, stronger effect = lower value): 0.991
normalized growth (S. cerevisiae deletion strains, locus YLR027C, strain aat2, stronger effect = lower value): 0.918 (active)
normalized growth (S. cerevisiae deletion strains, locus YLR039C, strain RIC1, stronger effect = lower value): 1.06
normalized growth (S. cerevisiae deletion strains, locus YLR058C, strain SHM2, stronger effect = lower value): 1.02
normalized growth (S. cerevisiae deletion strains, locus YLR102C, strain apc9, stronger effect = lower value): 1.03
normalized growth (S. cerevisiae deletion strains, locus YLR113W, strain HOG1, stronger effect = lower value): 0.75 (active)
normalized growth (S. cerevisiae deletion strains, locus YLR221C, strain rsa3, stronger effect = lower value): 0.865 (active)
normalized growth (S. cerevisiae deletion strains, locus YLR258W, strain gsy2, stronger effect = lower value): 0.919
normalized growth (S. cerevisiae deletion strains, locus YLR262C, strain YPT6 (second series), stronger effect = lower value): 0.911
normalized growth (S. cerevisiae deletion strains, locus YLR262C, strain YPT6, stronger effect = lower value): 1.06
normalized growth (S. cerevisiae deletion strains, locus YLR268W, strain sec22, stronger effect = lower value): 1
normalized growth (S. cerevisiae deletion strains, locus YLR320W, strain mms22, stronger effect = lower value): 0.929
normalized growth (S. cerevisiae deletion strains, locus YLR330W, strain CHS5, stronger effect = lower value): 1.01
normalized growth (S. cerevisiae deletion strains, locus YLR342W, strain FKS1 (second series), stronger effect = lower value): 0.996
normalized growth (S. cerevisiae deletion strains, locus YLR342W, strain FKS1, stronger effect = lower value): 0.952
normalized growth (S. cerevisiae deletion strains, locus YLR357W, strain rsc2, stronger effect = lower value): 0.948
normalized growth (S. cerevisiae deletion strains, locus YLR370C, strain arc18, stronger effect = lower value): 0.992
normalized growth (S. cerevisiae deletion strains, locus YLR371W, strain rom2, stronger effect = lower value): 1.04
normalized growth (S. cerevisiae deletion strains, locus YLR384C, strain iki3, stronger effect = lower value): 0.992
normalized growth (S. cerevisiae deletion strains, locus YLR418C, strain cdc73, stronger effect = lower value): 1.01
normalized growth (S. cerevisiae deletion strains, locus YML016C, strain PPZ1, stronger effect = lower value): 1.01
normalized growth (S. cerevisiae deletion strains, locus YML032C, strain rad52, stronger effect = lower value): 1.02
normalized growth (S. cerevisiae deletion strains, locus YML120C, strain ndi1, stronger effect = lower value): 0.895 (active)
normalized growth (S. cerevisiae deletion strains, locus YML124C, strain tub3, stronger effect = lower value): 1.02
normalized growth (S. cerevisiae deletion strains, locus YMR058W, strain fet3, stronger effect = lower value): 0.828 (active)
normalized growth (S. cerevisiae deletion strains, locus YMR078C, strain ctf18, stronger effect = lower value): 1.03
normalized growth (S. cerevisiae deletion strains, locus YMR125W, strain sto1, stronger effect = lower value): 0.957
normalized growth (S. cerevisiae deletion strains, locus YMR129W, stronger effect = lower value): 0.982
normalized growth (S. cerevisiae deletion strains, locus YMR205C, strain PFK2, stronger effect = lower value): 0.96
normalized growth (S. cerevisiae deletion strains, locus YMR223W, strain ubp8, stronger effect = lower value): 1.02
normalized growth (S. cerevisiae deletion strains, locus YMR231W, strain pep5, stronger effect = lower value): 0.993
normalized growth (S. cerevisiae deletion strains, locus YMR263W, strain SAP30, stronger effect = lower value): 1
normalized growth (S. cerevisiae deletion strains, locus YMR307W, strain GAS1, stronger effect = lower value): 1
normalized growth (S. cerevisiae deletion strains, locus YNL067W, strain RPL9B, stronger effect = lower value): 1
normalized growth (S. cerevisiae deletion strains, locus YNL071W, strain lat1, stronger effect = lower value): 0.949
normalized growth (S. cerevisiae deletion strains, locus YNL128W, strain TEP1, stronger effect = lower value): 1.02
normalized growth (S. cerevisiae deletion strains, locus YNL153C, strain GIM3, stronger effect = lower value): 1
normalized growth (S. cerevisiae deletion strains, locus YNL183C, strain NPR1, stronger effect = lower value): 0.839
normalized growth (S. cerevisiae deletion strains, locus YNL209W, strain ssb2, stronger effect = lower value): 0.937
normalized growth (S. cerevisiae deletion strains, locus YNL233W, strain BNI4, stronger effect = lower value): 0.971
normalized growth (S. cerevisiae deletion strains, locus YNL248C, strain rpa49, stronger effect = lower value): 0.962
normalized growth (S. cerevisiae deletion strains, locus YNL250W, strain rad50, stronger effect = lower value): 1.04
normalized growth (S. cerevisiae deletion strains, locus YNL271C, strain bni1, stronger effect = lower value): 1.03
normalized growth (S. cerevisiae deletion strains, locus YNL298W, strain CLA4, stronger effect = lower value): 1.05
normalized growth (S. cerevisiae deletion strains, locus YNL307C, strain MCK1, stronger effect = lower value): 1.02
normalized growth (S. cerevisiae deletion strains, locus YNL322C, strain KRE1 (second series), stronger effect = lower value): 0.998
normalized growth (S. cerevisiae deletion strains, locus YNL322C, strain KRE1, stronger effect = lower value): 1.01
normalized growth (S. cerevisiae deletion strains, locus YNR049C, strain mso1, stronger effect = lower value): 0.982
normalized growth (S. cerevisiae deletion strains, locus YNR052C, strain pop2, stronger effect = lower value): 1.03
normalized growth (S. cerevisiae deletion strains, locus YOL006C, strain TOP1, stronger effect = lower value): 1.05
normalized growth (S. cerevisiae deletion strains, locus YOL012C, strain htz1): 0.966
normalized growth (S. cerevisiae deletion strains, locus YOL147C, strain pex11, stronger effect = lower value): 1.03
normalized growth (S. cerevisiae deletion strains, locus YOR001W, strain rrp6, stronger effect = lower value): 0.857 (active)
normalized growth (S. cerevisiae deletion strains, locus YOR061W, strain CKA2, stronger effect = lower value): 1.01
normalized growth (S. cerevisiae deletion strains, locus YOR069W, strain VPS5, stronger effect = lower value): 1.01
normalized growth (S. cerevisiae deletion strains, locus YOR070C, strain gyp1, stronger effect = lower value): 0.954
normalized growth (S. cerevisiae deletion strains, locus YOR080W, strain dia2, stronger effect = lower value): 0.925
normalized growth (S. cerevisiae deletion strains, locus YOR083W, strain WHI5, stronger effect = lower value): 0.925
normalized growth (S. cerevisiae deletion strains, locus YOR106W, strain vam3, stronger effect = lower value): 0.899
normalized growth (S. cerevisiae deletion strains, locus YOR136W, strain idh2, stronger effect = lower value): 1.03
normalized growth (S. cerevisiae deletion strains, locus YOR144C, strain elg1, stronger effect = lower value): 1.02
normalized growth (S. cerevisiae deletion strains, locus YOR184W, strain ser1, stronger effect = lower value): 1.05
normalized growth (S. cerevisiae deletion strains, locus YOR231W, strain MKK1, stronger effect = lower value): 0.816 (active)
normalized growth (S. cerevisiae deletion strains, locus YOR265W, strain rbl2, stronger effect = lower value): 0.968
normalized growth (S. cerevisiae deletion strains, locus YOR270C, strain vph1, stronger effect = lower value): 0.729 (active)
normalized growth (S. cerevisiae deletion strains, locus YOR290C, strain snf2, stronger effect = lower value): 0.916
normalized growth (S. cerevisiae deletion strains, locus YOR316C, strain cot1, stronger effect = lower value): 1.02
normalized growth (S. cerevisiae deletion strains, locus YPL051W, strain arl3, stronger effect = lower value): 0.877 (active)
normalized growth (S. cerevisiae deletion strains, locus YPL055C, strain LGE1, stronger effect = lower value): 0.993
normalized growth (S. cerevisiae deletion strains, locus YPL078C, strain atp4, stronger effect = lower value): 0.918
normalized growth (S. cerevisiae deletion strains, locus YPL106C, strain sse1, stronger effect = lower value): 0.915
normalized growth (S. cerevisiae deletion strains, locus YPL240C, strain hsp82, stronger effect = lower value): 0.974
normalized growth (S. cerevisiae deletion strains, locus YPL241C, strain CIN2, stronger effect = lower value): 1.01
normalized growth (S. cerevisiae deletion strains, locus YPL256C, strain CLN2, stronger effect = lower value): 0.808 (active)
normalized growth (S. cerevisiae deletion strains, locus YPR119W, strain clb2, stronger effect = lower value): 1.02
normalized growth (S. cerevisiae deletion strains, locus YPR141C, strain kar3, stronger effect = lower value): 1.03
normalized growth (S. cerevisiae deletion strains, locus YPR163C, strain tif3, stronger effect = lower value): 1.02
normalized growth (S. cerevisiae deletion strains, locus YPR167C, strain met16, stronger effect = lower value): 1.03
normalized growth (S. cerevisiae deletion strains, strain wtn01, stronger effect = lower value): 1.02
normalized growth (S. cerevisiae strains, strain wild type, stronger effect = lower value): 1
